Source: PubChem (several laboratories)
AHR act – activators of human aryl hydrocarbon receptor. AHR-responsive luciferase reporter cells, luminescence. 320,000 tested, 2.5% active. activation, % at 5 µM. P35869. AID 2796; in the data active = activation above about 47%
EBI2 block – EBI2 (human) antagonism; P32249; EBI2 beta-arrestin recruitment, luminescence, 7a,25-OHC stimulated; inhibition, % at 5 µM; 360,000 tested, 0.81% active; AID 651636; in the data active = inhibition above about 38%;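 also: enzyme fragment complementation signal reports receptor beta-arrestin coupling in cells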
Target sequence (P32249 whole entry, looked up, the tested form may be a part): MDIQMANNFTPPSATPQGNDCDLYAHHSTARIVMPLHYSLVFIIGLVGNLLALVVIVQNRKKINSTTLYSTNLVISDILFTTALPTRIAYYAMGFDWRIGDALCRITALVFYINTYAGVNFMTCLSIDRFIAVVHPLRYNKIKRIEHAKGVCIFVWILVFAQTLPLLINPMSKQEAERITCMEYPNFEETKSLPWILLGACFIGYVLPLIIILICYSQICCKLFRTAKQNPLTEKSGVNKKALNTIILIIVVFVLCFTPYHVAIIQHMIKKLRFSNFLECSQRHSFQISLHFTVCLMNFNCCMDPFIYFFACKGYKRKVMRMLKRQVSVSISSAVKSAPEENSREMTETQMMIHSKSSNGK
SENP6 block – blocks the human protease SENP6 | AID 2599 | 330,000 tested, 1.8% active | Q9GZR1 | Recombinant SENP6 catalytic domain, aminoluciferin luminescence | inhibition, % at 10 µM;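 active = inhibition above about 50% at the single tested dose, limit read from the data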
SENP8 block-1 – blocks human SENP8 cleavage of Nedd8 substrate. inhibition, % at 20 µM. AID 602440. recombinant SENP8, Nedd8 substrate fluorescence. 360,000 tested, 0.64% active; in the data active = inhibition mostly above about 40%, no sharp cut-off; inactive = mostly below about 27%
Target sequence (Q96LD8 whole entry, looked up): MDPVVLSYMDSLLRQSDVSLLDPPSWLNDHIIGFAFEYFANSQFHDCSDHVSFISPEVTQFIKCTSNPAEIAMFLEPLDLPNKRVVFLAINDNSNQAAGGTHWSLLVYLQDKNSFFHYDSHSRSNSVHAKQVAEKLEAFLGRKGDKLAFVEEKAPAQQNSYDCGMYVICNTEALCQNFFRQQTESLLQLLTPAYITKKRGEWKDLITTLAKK
SENP8 block-2 – blocks the human protease SENP8; AID 2540; purified SENP8, Z-RLRGG-aminoluciferin cleavage, luminescence; 330,000 tested, 1.2% active; inhibition, % at 10 µM; Q96LD8; in the data active = inhibition above about 50%
SENP7 inh – SENP7 protease inhibition; AID 434973; 330,000 tested, 1.5% active; recombinant SENP7, Z-RLRGG-aminoluciferin luminescence, 40 min; inhibition, % at 5 µM;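 active = inhibition above about 50% at the single test dose, limit read from the data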
SENP8 conf – confirmation of human SENP8 protease inhibitors. Recombinant SENP8, Z-RLRGG-aminoluciferin luminescence, 60 min. inhibition, % at 12.5 µM. shares compounds with SENP7 inh. 6,200 tested, 40% active;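 active = mean inhibition across replicates above about 50%, limit read from the data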
SENP6 confirm – human SENP6 inhibition, confirmed; 6,200 tested, 58% active; shares compounds with SENP7 inh; recombinant SENP6, Z-RLRGG-aminoluciferin luminescence; inhibition, % at 12.5 µM
SENP7 conf – human SENP7 inhibition, confirmed. shares compounds with SENP7 inh. recombinant SENP7, Z-RLRGG-aminoluciferin luminescence, 40 min. inhibition, % at 12.5 µM. 6,200 tested, 69% active. AID 488917
Casp3 SENP sel – selectivity test for SENP inhibitors: human caspase-3 inhibition; inhibition, % at 12.5 µM; 6,200 tested, 60% active; purified caspase-3, Z-DEVD-aminoluciferin luminescence, 60 min; shares compounds with SENP7 inh; AID 488918;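 active = mean inhibition above about 50%, limit read from the data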
SENP luc ctr – interferes with luciferase luminescence in SENP counter-screen; shares compounds with SENP7 inh; Pre-incubated SENP8/Z-RLRGG-aminoluciferin, luciferase luminescence interference; inhibition, % at 12.5 µM; 6,200 tested, 39% active; AID 488919;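 active = mean inhibition above about 50% when retested at one dose, limit read from the data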
Numbers stand for hits; - = inactive; . = no result given. In the library only some 5% were active in any assay of this set; here they are far more common.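 The calls were made as follows, unless noted: active = mean inhibition above about 50% in the one-dose retest (limit read from the data); inactive = the rest.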

SMILES	AHR act	EBI2 block	SENP6 block	SENP8 block-1	SENP8 block-2	SENP7 inh	SENP8 conf	SENP6 confirm	SENP7 conf	Casp3 SENP sel	SENP luc ctr
CC(=O)c1sc(N/N=C\c2ccccc2O)nc1C	-	-	68	-	56	-	-	-	82	-	-
N#Cc1ccsc1NC(=O)CSc1nncs1	-	-	95	-	95	97	97	97	102	98	84
Cc1ccc(Nc2cc(C)nc3ccc(C)cc23)cc1	-	-	-	-	-	-	.	.	.	.	.
O=C(O)/C(=C\c1ccc(-c2ccccc2[N+](=O)[O-])o1)c1ccccc1	-	-	58	-	-	-	60	66	74	59	54
CCOC(=O)c1cnc(SCC(=O)c2ccccc2)nc1N	-	-	81	-	56	78	-	-	-	-	-
C/C(=N\NC(=O)c1ccc(O)cc1)c1ccc(NC(=O)Cc2ccccc2)cc1	.	-	-	-	-	-	.	.	.	.	.
Cc1cc(O)ccc1Nc1nc(-c2cccs2)cs1	-	-	70	-	70	-	-	95	100	78	94
N/C(=N\OC(=O)c1ccc2ccccc2c1)c1cccc([N+](=O)[O-])c1	-	-	-	-	-	-	.	.	.	.	.
COC(=O)c1ccc(CSc2nnc(NC(=O)C3CC(=O)N(Cc4ccc(C)cc4)C3)s2)cc1 (configuration not stated)	-	-	-	-	-	-	.	.	.	.	.
Cc1cc(C(=O)O/N=C(\N)c2ccncc2)ccc1[N+](=O)[O-]	-	-	-	-	-	57.5	-	-	-	-	-
Cc1ccc2nc(NC(=O)c3cccs3)sc2c1	64	-	92	-	89	98	-	89	92	74	-
Cc1ccc(-c2csc(NC(=O)c3cccc(C)c3)c2C(=O)O)cc1	-	-	97	-	92	69	-	96	100	91	84
Cc1cc(C)nc(Nc2nc(-c3ccccc3)cs2)n1	75	-	74	-	82	90	-	-	-	-	-
CC(Nc1ccc2ccccc2c1)C(=O)N/N=C/c1ccncc1 (configuration not stated)	-	-	56	-	-	-	-	-	-	-	-
COc1ccc(-c2cc(=O)c3c(O)cc(O)cc3o2)cc1	-	-	84	-	68	85	-	52	64	75	-
CCOc1ccccc1NC(=O)COC(=O)C(CC)c1ccccc1 (configuration not stated)	-	-	-	-	-	-	.	.	.	.	.
O=C(COC(=O)c1ccccc1)c1ccc(Br)cc1	-	-	86.3	-	83.2	-	-	63.7	87.0	62.9	-
CCOC(=O)c1sc(=NC(=O)c2cccs2)n(C)c1C	-	-	-	-	-	55	-	-	-	-	-
Oc1ccccc1C1NN=C(c2ccccc2)S1 (configuration not stated)	-	-	86	-	61	95	-	79	70	65	-
C[C@H]1CN([C@@H](C)CO)C(=O)c2cc(Br)cnc2O[C@H]1CN(C)C(=O)c1ccccn1	.	-	.	-	.	.	.	.	.	.	.
O=C(NC(=O)c1ccccc1O)c1ccc(C(F)(F)F)cc1	-	-	76	-	71	78	76	75	84	84	-
Cc1cc(N2CCCCC2)n2ncc(-c3ccc(Cl)cc3)c2n1	-	-	-	-	-	-	.	.	.	.	.
O=C(O)c1ccc(N/N=C/c2cn(Cc3ccc(F)cc3)c3ccccc23)cc1	-	-	51.6	-	61.2	-	-	71.6	75.2	-	-
COc1cc(/C=N/NC(=O)CCc2ccccc2)ccc1O	-	-	-	-	-	-	.	.	.	.	.
O=C(NCCOCc1ccccc1)C(c1ccccc1)c1ccccc1	-	-	-	-	-	-	.	.	.	.	.
SMILES	AHR act	EBI2 block	SENP6 block	SENP8 block-1	SENP8 block-2	SENP7 inh	SENP8 conf	SENP6 confirm	SENP7 conf	Casp3 SENP sel	SENP luc ctr
COc1ccc(Oc2nnnn2-c2ccccc2)cc1	-	-	-	-	-	-	.	.	.	.	.
COc1ccc(S(=O)(=O)NNC(=O)C2COc3ccccc3O2)cc1[N+](=O)[O-] (configuration not stated)	-	-	-	-	-	-	.	.	.	.	.
Cn1ccs/c1=N\C(=O)Nc1cccc(Cl)c1	-	-	70	-	52	73	-	-	67	-	51
COc1ccccc1-c1nc2ccccc2c(=O)n1NC(=O)c1cccs1	-	-	-	-	-	-	.	.	.	.	.
CCOc1ccc(-n2nc3ccc(N)cc3n2)cc1	.	-	86	-	79	-	85	-	-	-	66
O=C(C1CCOCC1)N1CCCC(N2CCN(c3ccc(F)cc3)CC2)C1 (configuration not stated)	-	-	-	-	-	-	.	.	.	.	.
O=C(Nc1ccc(-c2csc(Nc3cccc(C(F)(F)F)c3)n2)cc1)c1cc([N+](=O)[O-])cc(C(F)(F)F)c1	-	-	-	-	-	-	.	.	.	.	.
CN1CCN(c2ccc(NC(=O)c3ccccc3Br)cc2)CC1	-	-	-	-	-	-	.	.	.	.	.
COC(=O)[C@H](Cc1ccccc1)NC(=O)/C=C/[C@H]1O[C@@H](n2ccc(=O)[nH]c2=O)[C@H](O)[C@@H]1O	.	-	.	-	.	.	.	.	.	.	.
Clc1ccccc1C1Nc2cccc3cccc(c23)N1	-	-	-	-	-	-	.	.	.	.	.
C[C@H](CO)N1C[C@H](C)[C@H](CN(C)C(=O)NC2CCCCC2)Oc2cc(-c3cccnc3)ccc2S1(=O)=O	.	-	.	-	.	.	.	.	.	.	.
O=C(CSc1nc2ccccc2n1Cc1ccccc1Cl)N/N=C/c1ccccc1C(=O)O	-	-	-	-	-	-	.	.	.	.	.
O=C(NC(=S)Nc1ccc(S(=O)(=O)Nc2nccs2)cc1)c1cccc(F)c1	-	-	63.1	-	-	-	-	-	-	-	-
CC(C)(C)NC(=S)Nc1ccc(Nc2ccccc2)cc1	-	-	-	-	-	50.5	-	-	-	-	-
O=C(O)c1ccccc1Nc1cc(Cl)c2nonc2c1[N+](=O)[O-]	-	-	-	-	-	-	.	.	.	.	.
Oc1ccc(N=Nc2ccccc2-c2nn[nH]n2)c(O)c1	-	-	-	-	-	-	.	.	.	.	.
